Measurements reported in the supplement of paper PMC13380429.

Tested on: Vero E6 infected with SARS-CoV-2
Assay: inhibition of SARS-CoV-2 cytopathic effect; higher = more antiviral protection, active = above 15
Conditions: 48 h

Measured: inhibition of SARS-CoV-2 cytopathic effect

CCOC(=O)CC(=O)N1CCSC1COc1ccccc1OC (stereo not given) [moguisteine]
inactive: 1 nM -0.34% | 8.33 nM 0.03% | 100 nM -3.76% | 833.33 nM -0.38% | 10000 nM 0.52%

CCC(=O)O[C@]1(C(=O)COC(C)=O)CC[C@H]2[C@@H]3C[C@H](C)C4=CC(=O)C=C[C@]4(C)[C@H]3[C@@H](O)C[C@@]21C [methylprednisolone-aceponate]
inactive: 1 nM 1.61% | 8.33 nM 1% | 100 nM 0.19% | 833.33 nM 3.54% | 10000 nM 2.69%

O=C(O)c1cc(O)c2c(c1)[C@H]([C@H]1c3cc(C(=O)O)cc(O)c3C(=O)c3c(O[C@@H]4O[C@H](CO)[C@@H](O)[C@H](O)[C@H]4O)cccc31)c1cccc(O[C@@H]3O[C@H](CO)[C@@H](O)[C@H](O)[C@H]3O)c1C2=O [sennoside-A]
inactive: 1 nM -3.2% | 8.33 nM 0% | 100 nM 0.82% | 833.33 nM 0.38% | 10000 nM -2.08%

O=C(CCN1CCN(C(=O)OCc2cc(Cl)cc(Cl)c2)CC1)c1ccc2[nH]c(=O)oc2c1
inactive: 1 nM 3.18% | 8.33 nM 5.29% | 100 nM 2.77% | 833.33 nM 4.56% | 10000 nM 1.71%

CC(C)(C)NC[C@H](O)c1ccc(O)cc1Cl [meluadrine]
inactive: 1 nM -1.16% | 8.33 nM 1.91% | 100 nM 1.61% | 833.33 nM -2.53% | 10000 nM -3.94%

Cc1nc2ccc(-n3ncc(C(=O)c4cc5ccccc5[nH]4)c3N)cc2[nH]1
inactive: 1 nM -2.45% | 8.33 nM -1.11% | 100 nM 0.12% | 833.33 nM 2.07% | 10000 nM -0.86%
